PubChem BioAssay (EPA / NIEHS)
Several values for one entry are separate records, joined by “and”; a condition that tells them apart may be missing. Equal values may be shown once. Records with an inconclusive call do not appear. Where a structure was tested more than once in an assay, its records may differ in their call. Activity calls are given as the source filed them. Rule for the calls: active = hit-call score of the fitted dose curve at least 0.9, where 1 is the maximum; inconclusive = response in the unintended direction; inactive = score below 0.9.

Columns and labels:
[1] = biological target: human IkappaB Kinase alpha (IKKa), CHUK (gene 1147) (UniProt O15111); test: NVS_ENZ_hIKKa: NovaScreen (NVS) Enzymatic Assay for human IkappaB Kinase alpha (IKKa) (AID 2283167)
Outline: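 Compounds first run in duplicate at 25 uM, those meeting threshold (e.g. 30% inhibition) retested to maximum 50 uM. Enzyme activity of recombinant IKKa measured by fluorescence with electrophoretic mobility shift separation, 1 hour post-dosing, DMSO baseline.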

[2] = biological target: human Matrix Metalloproteinase-7 (MMP7), MMP7 (gene 4316) (UniProt P09237); test: NVS_ENZ_hMMP7: NovaScreen (NVS) Enzymatic Assay for human Matrix Metalloproteinase-7 (MMP7) (AID 2283183)
human Matrix Metalloproteinase-7 (MMP7), MMP7 (gene 4316), sequence (P09237 whole entry, looked up): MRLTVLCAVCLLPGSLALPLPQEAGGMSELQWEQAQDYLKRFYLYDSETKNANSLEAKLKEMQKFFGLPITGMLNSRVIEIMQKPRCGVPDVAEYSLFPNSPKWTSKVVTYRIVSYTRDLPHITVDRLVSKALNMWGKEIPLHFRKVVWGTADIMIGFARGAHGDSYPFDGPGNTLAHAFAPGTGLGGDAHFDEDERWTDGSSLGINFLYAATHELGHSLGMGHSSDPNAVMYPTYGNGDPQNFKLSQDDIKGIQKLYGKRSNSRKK
Outline: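 Compounds first tested at 25 uM in duplicate, then at up to 50 uM in concentration series if active. Protease activity measured by fluorescence intensity 1 h after dosing, with fitting relative to DMSO.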

[3] = biological target: human Matrix Metalloproteinase-3 (MMP3), MMP3 (gene 4314) (UniProt P08254); test: NVS_ENZ_hMMP3: NovaScreen (NVS) Enzymatic Assay for human Matrix Metalloproteinase-3 (MMP3) (AID 2283185)
human Matrix Metalloproteinase-3 (MMP3), MMP3 (gene 4314), sequence (P08254 whole entry, looked up): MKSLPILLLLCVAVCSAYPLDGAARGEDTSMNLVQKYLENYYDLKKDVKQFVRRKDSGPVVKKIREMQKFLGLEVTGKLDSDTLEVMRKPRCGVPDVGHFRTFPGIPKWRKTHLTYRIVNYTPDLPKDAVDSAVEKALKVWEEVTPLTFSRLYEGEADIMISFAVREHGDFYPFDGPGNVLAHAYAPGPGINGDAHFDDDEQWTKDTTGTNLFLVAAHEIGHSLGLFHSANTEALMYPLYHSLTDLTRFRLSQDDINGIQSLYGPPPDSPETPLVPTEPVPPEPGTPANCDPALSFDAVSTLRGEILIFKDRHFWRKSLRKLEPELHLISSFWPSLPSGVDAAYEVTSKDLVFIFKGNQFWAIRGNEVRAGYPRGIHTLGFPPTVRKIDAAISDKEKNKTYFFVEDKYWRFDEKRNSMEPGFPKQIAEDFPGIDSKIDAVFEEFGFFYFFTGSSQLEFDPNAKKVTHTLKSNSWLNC
Outline: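 Fluorescent substrate turnover by recombinant MMP3 read after 1 h, signal loss scored against DMSO. Compounds first run in duplicate at 25 uM single dose, then actives confirmed by concentration series.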

[4] = biological target: Mitogen-activated protein kinase 3 (Homo sapiens) (UniProt P27361); test: NVS_ENZ_hMAPK3: NovaScreen (NVS) Enzymatic Assay for human Mitogen-Activated Protein Kinase 3 (MAPK 3) (AID 2283177)
Mitogen-activated protein kinase 3 (Homo sapiens), sequence (P27361 whole entry, looked up): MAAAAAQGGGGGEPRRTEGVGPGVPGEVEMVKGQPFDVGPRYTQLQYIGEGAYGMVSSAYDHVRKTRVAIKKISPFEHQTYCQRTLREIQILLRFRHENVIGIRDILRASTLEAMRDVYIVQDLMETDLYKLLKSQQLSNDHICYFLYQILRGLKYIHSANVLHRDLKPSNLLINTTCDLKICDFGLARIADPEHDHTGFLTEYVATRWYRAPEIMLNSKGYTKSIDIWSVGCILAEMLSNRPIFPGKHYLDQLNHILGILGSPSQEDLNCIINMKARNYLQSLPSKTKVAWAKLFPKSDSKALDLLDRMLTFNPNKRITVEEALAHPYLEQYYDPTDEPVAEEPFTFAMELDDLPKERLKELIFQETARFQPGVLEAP
Outline: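 Chemicals were first tested in duplicate at 25 uM, with hits re-run as concentration series (max 50 uM). Recombinant enzyme activity, measured 1 h post-dose in a cell-free format, was read by fluorescence/mobility shift relative to DMSO.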

[5] = biological target: human Fibroblast Growth Factor Receptor 1 (FGFR1), FGFR1 (gene 2260) (UniProt P11362); test: NVS_ENZ_hFGFR1: NovaScreen (NVS) Enzymatic Assay for human Fibroblast Growth Factor Receptor 1 (FGFR1) (AID 2283159);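 for AC50: hits lower the signal so potencies describe inhibitors of the kinase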
human Fibroblast Growth Factor Receptor 1 (FGFR1), FGFR1 (gene 2260), sequence (P11362 whole entry, looked up): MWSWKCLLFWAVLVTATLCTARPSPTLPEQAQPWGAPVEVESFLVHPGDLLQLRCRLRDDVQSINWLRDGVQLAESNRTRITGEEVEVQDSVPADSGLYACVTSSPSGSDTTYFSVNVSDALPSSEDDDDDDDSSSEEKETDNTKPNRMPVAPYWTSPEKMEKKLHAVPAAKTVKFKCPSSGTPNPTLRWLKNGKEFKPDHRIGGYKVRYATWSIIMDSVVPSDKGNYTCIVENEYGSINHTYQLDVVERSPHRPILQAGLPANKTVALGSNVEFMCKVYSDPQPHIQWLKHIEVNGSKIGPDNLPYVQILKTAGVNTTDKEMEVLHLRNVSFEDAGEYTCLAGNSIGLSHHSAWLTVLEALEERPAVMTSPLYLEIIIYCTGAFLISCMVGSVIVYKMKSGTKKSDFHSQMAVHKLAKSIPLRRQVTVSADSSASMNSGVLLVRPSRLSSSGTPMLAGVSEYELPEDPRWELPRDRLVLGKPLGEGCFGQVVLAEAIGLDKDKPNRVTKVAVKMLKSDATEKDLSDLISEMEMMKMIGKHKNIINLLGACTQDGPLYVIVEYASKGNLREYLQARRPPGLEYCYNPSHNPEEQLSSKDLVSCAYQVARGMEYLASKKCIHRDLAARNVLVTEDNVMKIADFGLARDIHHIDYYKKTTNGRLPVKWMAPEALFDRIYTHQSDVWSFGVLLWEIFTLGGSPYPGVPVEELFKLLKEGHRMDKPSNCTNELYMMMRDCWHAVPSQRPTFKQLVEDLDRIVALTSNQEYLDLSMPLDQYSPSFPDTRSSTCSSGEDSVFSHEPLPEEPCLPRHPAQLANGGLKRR
Outline: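 Cell-free recombinant kinase with fluorescent substrate, product separated by electrophoretic mobility shift; read 1 hour after dosing, loss of signal relative to DMSO. Initial screen in duplicate at 25 uM, actives followed in concentration series.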

[6] = biological target: human Janus Kinase 2 (Jak2), JAK2 (gene 3717) (UniProt O60674); test: NVS_ENZ_hJak2: NovaScreen (NVS) Enzymatic Assay for human Janus Kinase 2 (Jak2) (AID 2283169)
Outline: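 Single-point duplicate screen at 25 uM, with hits run in concentration series to a 50 uM top dose. Substrate-product separation by mobility shift with fluorescence detection, 1 h post-dosing; DMSO baseline.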

[7] = biological target: human MET Proto-Oncogene, Receptor Tyrosine Kinase (MET), MET (gene 4233) (UniProt P08581); test: NVS_ENZ_hMet: NovaScreen (NVS) Enzymatic Assay for human MET Proto-Oncogene, Receptor Tyrosine Kinase (MET) (AID 2283180)
Outline: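 Hits from a 25 uM duplicate screen were retested in concentration series up to 50 uM. Enzyme activity was measured by fluorescence after electrophoretic separation of product from substrate, 1 h after compound addition, relative to DMSO.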

[8] = biological target: human p21 Activated Kinase 4 (PAK4), PAK4 (gene 10298) (UniProt O96013); test: NVS_ENZ_hPAK4: NovaScreen (NVS) Enzymatic Assay for human p21 Activated Kinase 4 (PAK4) (AID 2283189)
human p21 Activated Kinase 4 (PAK4), PAK4 (gene 10298), sequence (O96013 whole entry, looked up): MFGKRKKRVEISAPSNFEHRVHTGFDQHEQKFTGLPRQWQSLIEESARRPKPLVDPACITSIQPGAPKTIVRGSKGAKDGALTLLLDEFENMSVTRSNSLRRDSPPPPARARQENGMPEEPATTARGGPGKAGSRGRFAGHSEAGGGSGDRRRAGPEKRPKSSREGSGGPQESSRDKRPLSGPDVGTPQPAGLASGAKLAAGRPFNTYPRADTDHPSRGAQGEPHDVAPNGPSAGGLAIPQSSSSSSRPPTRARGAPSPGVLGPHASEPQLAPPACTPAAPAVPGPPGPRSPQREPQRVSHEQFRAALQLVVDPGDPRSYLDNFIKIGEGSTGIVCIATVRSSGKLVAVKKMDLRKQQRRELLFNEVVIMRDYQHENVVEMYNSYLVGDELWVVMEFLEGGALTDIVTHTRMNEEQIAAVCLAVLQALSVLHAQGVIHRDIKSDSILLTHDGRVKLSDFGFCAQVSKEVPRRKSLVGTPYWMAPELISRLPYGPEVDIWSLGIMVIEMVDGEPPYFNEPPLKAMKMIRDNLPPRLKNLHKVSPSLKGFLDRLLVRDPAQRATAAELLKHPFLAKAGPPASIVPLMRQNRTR
Outline: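 Extracted PAK4 enzyme activity read by fluorescence with mobility-shift separation 1 h after chemical addition. Duplicate single-concentration screen at 25 uM, DMSO as negative control.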

[9] = biological target: Glycogen synthase kinase-3 beta (Homo sapiens) (UniProt P49841); test: NVS_ENZ_hGSK3b: NovaScreen (NVS) Enzymatic Assay for human Glycogen Synthase Kinase-3 beta (GSK3b) (AID 2283165)
Glycogen synthase kinase-3 beta (Homo sapiens), sequence (P49841 whole entry, looked up): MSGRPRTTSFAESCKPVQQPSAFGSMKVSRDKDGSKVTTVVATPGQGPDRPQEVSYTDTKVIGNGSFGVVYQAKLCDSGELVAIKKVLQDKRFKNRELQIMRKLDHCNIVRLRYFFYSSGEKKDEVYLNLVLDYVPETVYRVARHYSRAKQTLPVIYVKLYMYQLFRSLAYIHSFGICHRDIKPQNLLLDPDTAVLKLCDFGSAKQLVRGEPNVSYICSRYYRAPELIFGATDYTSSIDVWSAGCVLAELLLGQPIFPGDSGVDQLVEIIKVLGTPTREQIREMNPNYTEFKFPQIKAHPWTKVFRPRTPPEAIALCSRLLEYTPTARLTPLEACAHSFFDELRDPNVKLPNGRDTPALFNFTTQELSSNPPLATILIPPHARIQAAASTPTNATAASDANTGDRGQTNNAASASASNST
Outline: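 Recombinant enzyme with specific fluorescent substrate, 1 h, product separated by electrophoretic mobility shift. Primary duplicate screen at 25 uM; actives (e.g. 30% inhibition) followed in singleton concentration-response to 50 uM. Signal loss fitted versus DMSO.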

[10] = biological target: human MAP Kinase-Activated Protein Kinase 2 (MAPKAPK2), MAPKAPK2 (gene 9261) (UniProt P49137); test: NVS_ENZ_hMAPKAPK2: NovaScreen (NVS) Enzymatic Assay for human MAP Kinase-Activated Protein Kinase 2 (MAPKAPK2) (AID 2283178)
Outline: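 Chemicals screened in duplicate at 25 uM, then to 50 uM top concentration in concentration-response, against recombinant human MAPKAPK2; substrate conversion read 1 hr post-dosing by fluorescence after electrophoretic mobility-shift separation, loss-of-signal relative to DMSO.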

[11] = biological target: human Mitogen- and Stress-activated Protein Kinase-1 (Msk1), RPS6KA5 (gene 9252) (UniProt O75582); test: NVS_ENZ_hMsk1: NovaScreen (NVS) Enzymatic Assay for human Mitogen- and Stress-activated Protein Kinase-1 (Msk1) (AID 2283187)
Outline: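 Chemicals first run in duplicate at 25 uM, with actives followed up in singleton concentration series to 50 uM maximum. Enzyme activity came from substrate/product mobility-shift separation with fluorescence detection after 1 h incubation of the recombinant protein.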

[12] = biological target: human Insulin Receptor (InsR), INSR (gene 3643) (UniProt P06213); test: NVS_ENZ_hInsR: NovaScreen (NVS) Enzymatic Assay for human Insulin Receptor (InsR) (AID 2283168)
Outline: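 Cell-free enzyme assay read 1 h post-dose by fluorescence after substrate/product mobility-shift separation. Duplicate 25 uM primary screen, then singleton concentration-response up to 50 uM for compounds passing threshold; loss of signal vs DMSO.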

[13] = biological target: human FYN Proto-Oncogene, Src family Tyrosine Kinase (Fyn), FYN (gene 2534) (UniProt P06241); test: NVS_ENZ_hFyn: NovaScreen (NVS) Enzymatic Assay for human FYN Proto-Oncogene, Src family Tyrosine Kinase (Fyn) (AID 2283161)
Outline: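 Cell-free kinase activity read by fluorescence after mobility-shift separation of substrate and product, 1 h post-dose. Initial single concentration 25 uM in duplicate, then concentration-response follow-up; DMSO baseline.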

[14] = biological target: Collagenase 3 (Homo sapiens) (UniProt P45452); test: NVS_ENZ_hMMP13: NovaScreen (NVS) Enzymatic Assay for human Matrix Metalloproteinase-13 (MMP13) (AID 2283182)
Outline: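 Recombinant MMP13 cleaving fluorescent substrate, cell-free, measured 1 h after dosing. Primary duplicate screen at 25 uM; actives tested in concentration-response up to 50 uM; loss of signal relative to DMSO.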

[15] = biological target: human NIMA (Never In Mitosis Gene A)-Related Kinase 2 (NEK2), NEK2 (gene 4751) (UniProt P51955); test: NVS_ENZ_hNEK2: NovaScreen (NVS) Enzymatic Assay for human NIMA (Never In Mitosis Gene A)-Related Kinase 2 (NEK2) (AID 2283188)
Outline: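 Compounds were first screened in duplicate at 25 uM, with actives followed up in concentration series. Recombinant NEK2 activity, cell-free, was read 1 h after dosing by fluorescence intensity after mobility-shift separation. Signal loss was scored against DMSO.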

[16] = biological target: Histone deacetylase 3 (Homo sapiens) (UniProt O15379); test: NVS_ENZ_hHDAC3: NovaScreen (NVS) Enzymatic Assay for human Histone Deacetylase 3 (HDAC3) (AID 2283163)
Outline: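 Cell-free enzyme format: loss of fluorescent product after mobility-shift separation, 1 h incubation, recombinant human HDAC3. Single 25 uM duplicate screen first, then concentration series to a 50 uM top for hits; DMSO as baseline.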

[17] = biological target: human Mitogen-Activated Protein Kinase 1 (MAPK 1), MAPK1 (gene 5594) (UniProt P28482); test: NVS_ENZ_hMAPK1: NovaScreen (NVS) Enzymatic Assay for human Mitogen-Activated Protein Kinase 1 (MAPK 1) (AID 2283175)
human Mitogen-Activated Protein Kinase 1 (MAPK 1), MAPK1 (gene 5594), sequence (P28482 whole entry, looked up): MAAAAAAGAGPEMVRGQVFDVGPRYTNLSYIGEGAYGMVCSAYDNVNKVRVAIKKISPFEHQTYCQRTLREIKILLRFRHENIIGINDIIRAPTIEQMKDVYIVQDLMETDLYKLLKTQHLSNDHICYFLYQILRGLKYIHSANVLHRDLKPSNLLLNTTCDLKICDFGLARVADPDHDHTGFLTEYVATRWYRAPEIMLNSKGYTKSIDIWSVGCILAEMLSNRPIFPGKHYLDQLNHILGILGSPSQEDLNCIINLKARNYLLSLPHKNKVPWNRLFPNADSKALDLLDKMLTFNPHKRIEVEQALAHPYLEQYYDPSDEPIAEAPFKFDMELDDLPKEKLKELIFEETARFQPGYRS
Outline: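 Cell-free recombinant human MAPK1 enzymatic assay, fluorescence/electrophoretic mobility shift read at 1 h; loss of signal vs DMSO. Primary screen in duplicate at 25 uM; actives (e.g. ≥30% inhibition) run as concentration-response up to 50 uM.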

[18] = biological target: human Ephrin type-A Receptor 1 (EphA1), EPHA1 (gene 2041) (UniProt P21709); test: NVS_ENZ_hEphA1: NovaScreen (NVS) Enzymatic Assay for human Ephrin type-A Receptor 1 (EphA1) (AID 2283158);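 note: activity is signal loss versus DMSO meaning EphA1 kinase inhibition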
human Ephrin type-A Receptor 1 (EphA1), EPHA1 (gene 2041), sequence (P21709 whole entry, looked up): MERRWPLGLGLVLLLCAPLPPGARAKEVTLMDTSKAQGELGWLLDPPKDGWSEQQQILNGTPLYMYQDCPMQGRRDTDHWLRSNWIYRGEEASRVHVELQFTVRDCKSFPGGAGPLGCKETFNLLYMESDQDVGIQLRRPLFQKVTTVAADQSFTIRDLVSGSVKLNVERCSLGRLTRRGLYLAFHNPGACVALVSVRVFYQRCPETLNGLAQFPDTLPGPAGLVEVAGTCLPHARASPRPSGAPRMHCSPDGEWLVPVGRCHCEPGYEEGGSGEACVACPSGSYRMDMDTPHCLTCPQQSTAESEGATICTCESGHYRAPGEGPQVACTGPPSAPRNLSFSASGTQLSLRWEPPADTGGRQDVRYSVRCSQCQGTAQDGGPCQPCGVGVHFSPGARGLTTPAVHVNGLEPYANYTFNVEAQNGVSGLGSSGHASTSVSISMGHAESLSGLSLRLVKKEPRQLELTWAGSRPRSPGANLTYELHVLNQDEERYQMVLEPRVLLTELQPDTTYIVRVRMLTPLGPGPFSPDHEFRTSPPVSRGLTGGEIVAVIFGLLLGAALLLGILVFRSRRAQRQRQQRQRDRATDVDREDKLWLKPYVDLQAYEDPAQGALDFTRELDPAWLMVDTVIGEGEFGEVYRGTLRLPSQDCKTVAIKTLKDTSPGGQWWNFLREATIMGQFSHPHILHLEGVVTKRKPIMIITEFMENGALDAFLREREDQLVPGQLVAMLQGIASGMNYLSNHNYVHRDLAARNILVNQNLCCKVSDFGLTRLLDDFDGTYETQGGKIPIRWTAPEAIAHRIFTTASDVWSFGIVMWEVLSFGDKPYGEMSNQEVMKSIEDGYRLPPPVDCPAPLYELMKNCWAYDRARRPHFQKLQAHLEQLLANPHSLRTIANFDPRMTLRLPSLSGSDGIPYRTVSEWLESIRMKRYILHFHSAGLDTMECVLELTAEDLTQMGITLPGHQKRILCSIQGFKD
Outline: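 Biochemical kinase assay run cell-free; 1 h incubation; readout is fluorescence with mobility-shift separation of product. Concentration-response up to 50 uM for actives from a 25 uM screen.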

[19] = biological target: human Matrix Metalloproteinase-2 (MMP2), MMP2 (gene 4313) (UniProt P08253); test: NVS_ENZ_hMMP2: NovaScreen (NVS) Enzymatic Assay for human Matrix Metalloproteinase-2 (MMP2) (AID 2283184)
human Matrix Metalloproteinase-2 (MMP2), MMP2 (gene 4313), sequence (P08253 whole entry, looked up): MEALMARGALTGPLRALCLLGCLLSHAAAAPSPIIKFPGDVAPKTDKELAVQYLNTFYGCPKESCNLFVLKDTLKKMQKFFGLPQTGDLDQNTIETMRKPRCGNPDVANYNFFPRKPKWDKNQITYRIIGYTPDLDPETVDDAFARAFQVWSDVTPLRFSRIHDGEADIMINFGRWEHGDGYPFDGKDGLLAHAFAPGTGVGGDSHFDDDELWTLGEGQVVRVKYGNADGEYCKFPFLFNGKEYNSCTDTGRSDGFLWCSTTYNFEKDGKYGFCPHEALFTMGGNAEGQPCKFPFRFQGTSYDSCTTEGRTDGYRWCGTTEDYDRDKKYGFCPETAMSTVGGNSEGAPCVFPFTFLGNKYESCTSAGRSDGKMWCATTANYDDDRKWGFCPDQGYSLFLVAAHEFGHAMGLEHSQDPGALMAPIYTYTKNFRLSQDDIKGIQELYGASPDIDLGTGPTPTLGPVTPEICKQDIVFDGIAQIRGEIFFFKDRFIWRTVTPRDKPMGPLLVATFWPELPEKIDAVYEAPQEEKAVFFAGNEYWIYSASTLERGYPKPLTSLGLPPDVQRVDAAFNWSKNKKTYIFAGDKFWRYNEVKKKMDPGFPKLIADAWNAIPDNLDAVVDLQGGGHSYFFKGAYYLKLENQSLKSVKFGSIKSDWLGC
Outline: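 Compounds first screened in duplicate at a single 25 uM, with actives followed up in concentration series. Recombinant human MMP2 cleaves a fluorogenic substrate; fluorescence taken at 1 h, inhibition fitted relative to DMSO.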

CCC(CC)Nc1c([N+](=O)[O-])cc(C)c(C)c1[N+](=O)[O-]
outcome [1]: inactive

CCOP(=O)(OCC)Oc1cc(C)nc(C(C)C)n1
AC50 [2]: 11.8 µM (active)
outcome [3]: inactive

COc1ccc(C(=CC(=O)N2CCOCC2)c2ccc(Cl)cc2)cc1OC
outcome [4]: inactive

CC[C@H](C)[C@H]1O[C@]2(C=C[C@@H]1C)C[C@@H]1C[C@@H](C/C=C(\C)[C@@H](O[C@H]3C[C@H](OC)[C@@H](O[C@H]4C[C@H](OC)[C@@H](NC)[C@H](C)O4)[C@H](C)O3)[C@@H](C)/C=C/C=C3\CO[C@@H]4[C@H](O)C(C)=C[C@@H](C(=O)O1)[C@]34O)O2
AC50 [5]: 16.5 µM (active)
AC50 [6]: 15.4 µM (active)
outcome [7]: inactive
outcome [8]: inactive

Nc1c(Cl)cc([N+](=O)[O-])cc1Cl
outcome [9]: inactive
outcome [10]: inactive
outcome [3]: inactive
outcome [11]: inactive

CCC(=NOC/C=C/Cl)C1=C(O)CC(C2CCOCC2)CC1=O (stereo not given)
outcome [12]: inactive

CC(C)[C@H](C(=O)O[C@H](C#N)c1cccc(Oc2ccccc2)c1)c1ccc(Cl)cc1
outcome [13]: inactive
AC50 [14]: 13 µM (active)

CN(C)C(=O)Nc1cccc(C(F)(F)F)c1
outcome [4]: inactive

CNC(=O)ON=C(C)SC
outcome [15]: inactive

CCOP(=S)(OCC)OC(Cl)C(Cl)(Cl)Cl (stereo not given)
outcome [3]: inactive

CNc1cnn(-c2cccc(C(F)(F)F)c2)c(=O)c1Cl
outcome [16]: inactive

C=C(C)[C@H]1Cc2c(ccc3c2O[C@@H]2COc4cc(OC)c(OC)cc4[C@@H]2C3=O)O1
outcome [17]: inactive

CC1=NNC(=O)N(/N=C/c2cccnc2)C1
AC50 [9]: 32.8 µM (active)
outcome [3]: inactive

O=C(O)c1cc(Oc2ccc(C(F)(F)F)cc2Cl)ccc1[N+](=O)[O-]
outcome [18]: inactive

C#CC(C)(C)NC(=O)c1cc(Cl)cc(Cl)c1
outcome [3]: inactive

Cc1ccn2nc(S(=O)(=O)Nc3c(F)cccc3F)nc2n1
outcome [4]: inactive
outcome [19]: inactive

CN(C)[C@@H]1C(=O)C(C(N)=O)=C(O)[C@@]2(O)C(=O)C3=C(O)c4c(O)cccc4[C@@](C)(O)[C@H]3[C@H](O)[C@@H]12
outcome [18]: inactive
AC50 [5]: 5.86 µM (active) and 7.55 µM (active)
outcome [5]: inactive
AC50 [17]: 15 µM (active)
AC50 [4]: 19.1 µM (active)
outcome [4]: inactive
outcome [2]: inactive
AC50 [8]: 9.28 µM (active)
outcome [8]: inactive
